# Bioassay records deposited in PubChem by National Center for Advancing Translational Sciences (NCATS).
# Pf Dd2 inh: Plasmodium falciparum Dd2 growth inhibition. P. falciparum Dd2 growth, SYBR Green, 72 h. AID 1347417. Potency, µM (series often up to 28.9 µM), for the others: top-dose activity, negative = inhibition, hits mostly inhibitors. 120,000 tested, 4.3% active; active = well fitted inhibition curve with a large enough effect;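 also: plate controls were DMSO vehicle for no effect and reference drug for full effect; nearly all actives have a fitted effect of over 65% in size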
#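 Readout: SYBR Green fluorescence, 485 nm excitation, 535 nm emission, after ~16 h lysis at 37C. Before that, Dd2-infected red cells (2.5% hematocrit) grew 72 h with compound, 29 uM top final concentration.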
# The depositor's hits bear a star; i = inactive; [ ] = dose if it differs, or a comment. Only a selection was taken, and hits are over-represented in it overall. Potency is read from the fitted curve at half-maximal effect.
SMILES,Pf Dd2 inh
COCCN1C(=O)CCc2cc(NC(=O)c3ccc(OC(F)(F)F)cc3)ccc21,-14%
CCc1noc(-c2cn(C3CCN(C(=O)C(C)c4ccccc4)CC3)nn2)n1 (configuration not stated),-1%
CCCCOc1ccc(-c2nonc2NC(=O)c2ccco2)cc1,42%
COc1ccc(-c2nn(C)c3sc(C(=O)NCCN(C)C)cc23)cc1OC,-32%
CCOC(=O)N1CCc2c(sc3c2c(=O)n(-c2ccc(Cl)cc2)c(=O)n3CC(=O)c2ccc(F)cc2)C1,i
Cc1ccc(C)c(N2CCN(CCCNC(=O)c3cnn(-c4cccc(Cl)c4)c3C3CCN(C(=O)OC(C)(C)C)CC3)CC2)c1,1.4µM*
Cc1ccncc1-c1c(C)nn2c1N(Cc1ccc(C(=O)O)cc1)CCC2,i
CCc1ccc(NC(=O)Cn2c(C)ccc(NS(=O)(=O)c3ccccc3)c2=O)cc1,-6%
O=C(Nc1ccc2c(N3CCCCC3)ncnc2c1)c1ccccc1C(F)(F)F,11µM*
Cc1cccc2c1nc1n2[C@@H](CNS(=O)(=O)Cc2ccccc2)COC1,-27%[44.1 µM]
CN1C(=O)CC[C@]2(C(=O)N3CCN(c4ccc(F)cc4)CC3)CCCC[C@@H]12,-3%
COCCN1CCCCCC(O)c2cc(C(=O)N3CCCCCC3)ccc21 (configuration not stated),i
O=C(Nc1cccc2ccccc12)O[C@@H]1CO[C@H]2[C@@H]1OC[C@@H]2Nc1nccc(-c2ccccc2)n1,-13%
CCC(=O)N1CCc2sc(C(=O)NCc3ccc(Cl)cc3)cc2C1,i
CCN1CCC(N(Cc2cccc(OC)c2)C(=O)Nc2ccc(C)cc2Cl)CC1,-14%
CC1(c2ccccc2)N(Cc2ccccc2F)C(=O)OC12CCN(C(=O)c1cnccn1)CC2 (configuration not stated),i
Cc1ccc(CNC(=O)C2CCN(c3cn[nH]c(=O)c3)C2)cc1 (configuration not stated),0%
COCCCNC(=O)c1sc2nc(C)c(C(=O)Nc3ccc(Cl)cc3)c(-c3ccc(Br)cc3)c2c1N,-9%
Cc1cn2nnc(C(=O)NC3CCCCCCC3)c2c(=O)[nH]1,7.9µM*
CNC(=O)CCC1CCCN(S(=O)(=O)c2cccc(F)c2)C1 (configuration not stated),-8%
Cc1oc(-c2cccc(C(F)(F)F)c2)nc1CN1CCCC(CO)C1 (configuration not stated),11µM*
COc1ccc(C(=O)N[C@@H]2CCC[C@@H]2C(=O)N2CCCCC2)cc1,6%
CCOc1ccccc1NC(=O)Cn1cccc1-c1nc(-c2ccc(F)cc2)no1,10µM*
CN(C)C(=O)CN1C(=O)CO[C@H](c2ccc(NC(=O)C3CC3)cc2)[C@H]1CO,8%[44.1 µM]
COCCCNC(=O)N1C[C@@H]2CCCN3CCC[C@@H]([C@H]23)[C@H]1CCCC(=O)Nc1ccccc1,13%
SMILES,Pf Dd2 inh
COCCN1CCC(N2CCN(C(=O)c3cc(C)ccc3C)CC2)C1=O (configuration not stated),-9%
CNc1cc(C2CC(NS(=O)(=O)c3ccc(Cl)s3)C2)nc(N)n1 (configuration not stated),7.9µM*
COc1ccc(-c2nc(CSCC(=O)N3CCN(c4cccc(C)c4C)CC3)c(C)o2)cc1OC,10µM*
O=C1Nc2ccccc2CC12CCN(Cc1ccc(OC(F)(F)F)cc1)C2 (configuration not stated),11µM*
O=C(c1ccc2oc(-c3cccc(F)c3)nc2c1)N1CCCCC1CCO (configuration not stated),-17%
COc1ccccc1C(=O)N[C@@H]1CN(Cc2ccncc2)C[C@H]1CN(C)C,-21%
COc1ccc(C(CNC(=O)COc2ccc(C)c(C)c2)N2CCCCC2)cc1 (configuration not stated),11µM*
Cc1ccc(CNS(=O)(=O)c2cc(Br)cc3c2N(C(=O)C2CC2)CC3)cc1,-1%
CC(C)c1ccc([S+](=O)([O-])c2nnn3c2nc(N2CCC(F)CC2)c2ccccc23)cc1,-28%
COc1ccc(CN(Cc2ccco2)c2cnc(S(C)(=O)=O)nc2C(=O)Nc2ccc(C)c(Cl)c2)cc1,10µM*
CN1CCCCC(CC(=O)Nc2ccc(N3CCOCC3)cc2)C1=O (configuration not stated),16%
O=C(NC1CCN(C(=O)N2CC3CC(C2)[C@H]2CCCC(=O)N2C3)CC1)c1cccnc1 (some centres not stated),7%
CC(C)c1noc(-c2ccn3c(CNC(=O)c4ccc(F)c(Cl)c4)nnc3c2)n1,2%
O=C(NCC1CC1)c1cccc(OC2CN(C3CCSCC3)C2)c1,-9%
CC(C)CC(=O)N1CCN(C(=O)N2CC3CC(C2)[C@H]2CCCC(=O)N2C3)CC1 (some centres not stated),11%
CCCCC(=O)Nc1c(C(=O)N2CCN(c3ccccc3F)CC2)oc2ccccc12,11µM*
Cn1cc(CN[C@H]2C[C@H]3C(=O)NC[C@@H](CCC(=O)N4CCc5ccccc54)N3C2)c2ccccc21,-11%
COc1ccc(C2CC(=O)Nc3c2c(C)nn3-c2nc(C)cc(C)n2)c(OC)c1OC (configuration not stated),-53%[0.594 µM]
COC1CN(c2cccc(F)c2)C12CCN(C(=O)c1ccnn1C)CC2 (configuration not stated),15%
CN1CCCCC12Cc1ccccc1CN(C(=O)CCCC(=O)O)C2 (configuration not stated),22%
CCOC(=O)c1cnc2ccccc2c1Nc1ccc(N2CCOCC2)cc1,28%
O=C(Nc1ccc2c(c1)OCCO2)N1CCC(c2nc(C3CCOCC3)no2)CC1,i
O=C(NCCCN1CCCc2ccccc21)c1cccnc1N1CC2CC(C1)[C@H]1CCCC(=O)N1C2 (some centres not stated),i
O=C(NCCc1ccccc1)c1cnn(-c2ccc(F)cc2)c1-n1cccc1,4%
Cc1ccc(NC(=O)c2sc3nc(-c4cc5ccccc5oc4=O)[nH]c(=O)c3c2C)c(C)c1,25%
SMILES,Pf Dd2 inh
O=C(Nc1cccc(Cl)c1)N1CCOC(CN(CC2CC2)C(=O)c2cccc(F)c2)C1 (configuration not stated),4.5µM*
COCC1CN(C(=O)Cc2ccc(OC)c(Cl)c2)CC12CCNCC2 (configuration not stated),13%
Cc1ccc(-c2nn3c(C)nnc3c3ccccc23)cc1S(=O)(=O)NC(C)(C)CO,-29%
Cc1cc(F)ccc1NC(=O)c1csc2c1CCC(C)C2 (configuration not stated),4.5µM*
CC(C)C(=O)N1[C@H]2CC[C@@H]1c1cnc(-c3ccc(F)cc3)nc1C2,i
CC(=O)N1CCc2c(sc3c2c(=O)n(-c2ccccc2)c(=O)n3CC(=O)Nc2ccccc2)C1,12%
COc1ccc(NC(=O)C2=C(C)Nc3nc(SCc4ccc(Cl)cc4)nn3C2c2cccc(OC)c2OC)cc1 (configuration not stated),i
Cc1ccc(C)c(S(=O)(=O)c2nnn3c2nc(Nc2ccc(F)c(Cl)c2)c2sccc23)c1,13µM*
CC(=O)N1CC2(Cc3ccccc31)CN(C(=O)C1CCCC1)C2,-23%[44.1 µM]
COc1ccc(-c2cc(N3CCC(NC(=O)c4cccnc4)C3)n[nH]2)cc1 (configuration not stated),-1%
COc1ccccc1C(=O)Nc1ccc(-c2nc3cc(C)cc(C)c3o2)cc1,3%
O=C(N[C@@H]1CN(Cc2ccc(Br)o2)C[C@H]1CO)C1CC1,-7%
COc1ccc(CNC(=O)c2c(C)noc2-c2cccs2)cc1,-15%
COc1cccc(CN2Cc3c(CN(C)Cc4ccccc4)nnn3CCC2=O)c1,10µM*
CC(=O)N1CCN(c2cc(-c3noc([C@@H]4CCCN4Cc4ccccc4C)n3)ccn2)CC1,13µM*
COc1ccc(CN2C=C(C(=O)O)C(C)=NS2(=O)=O)cc1F,-12%
